The list is not random: actives were taken first. Their share in the collection is about 3.7%.
A549 tox = Nrf2 qHTS screen for inhibitors: counterscreen for cytotoxicity; actives 0.16% (n = 390,000); A549 ARE-Fluc cells, CellTiter-Fluor viability, 18-24 h; Potency, µM (series often up to 46 µM), for inactives: top-dose activity change, negative = cytotoxicity, most hits filed as inhibitors; further: potency means the concentration at half of the fitted maximal effect; on the % scale 0 is the no-effect control and ±100 the full control effect
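A549 ARE-Fluc cells in 5% FBS OPTI-MEM, 5000 cells/well, rested 2 h then exposed to compounds in concentration-response for 18-24 h at 37 °C. Viability by CellTiter-Fluor fluorescence (Ex 405/Em 525) after 30 min; luciferase luminescence (BugLite, 15 min, RT) read afterwards.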
ClpP mod = qHTS Assay for Activators of ClpP; Potency, µM (titrated, usually from 57.5 µM), for inactives: top-dose activity change, negative = active; actives 1.9% (n = 340,000); purified B. subtilis ClpP, FRET peptide cleavage, 20 min; ATP-dependent Clp protease proteolytic subunit (Bacillus subtilis (strain 168)), P80244; AID 651965, 2013; active means well fitted falling curve with a large enough effect; inconclusive means small, poorly fitted or top-dose-only effect; inactive means no such curve, though single readings can be large or run the other way; further: potency means the concentration at half of the fitted maximal effect; the source files actives as falling curves though it sought activators and does not explain the sign; nearly all actives have a fitted effect of over 65% in size
Target sequence (P80244 whole entry, looked up): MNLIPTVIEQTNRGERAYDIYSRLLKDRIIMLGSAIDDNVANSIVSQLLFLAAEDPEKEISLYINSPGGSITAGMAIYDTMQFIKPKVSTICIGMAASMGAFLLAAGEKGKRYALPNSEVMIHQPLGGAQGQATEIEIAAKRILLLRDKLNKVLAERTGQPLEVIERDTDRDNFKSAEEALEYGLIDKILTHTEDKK
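FRET quenching reversal measured ClpP activation: 10 microg/mL B. subtilis ClpP at pH 8 with the FRET-FV decapeptide, read at 430 nm after 320 nm excitation. The 20-min minus 0-min signal was scaled between DMSO/no-enzyme wells and ADEP (5.8 microM final).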
Nrf2 inh = Nrf2 qHTS screen for inhibitors; A549 ARE-Fluc reporter, luciferase luminescence, 18-24 h; actives 2.1% (n = 360,000); Potency, µM (highest dose often 46 µM), without a hit: at the top dose activity change, negative = inhibition, usual class: inhibitors; further: potency means the concentration at half of the fitted maximal effect; on the % scale 0 is the no-effect control and ±100 the full control effect; nearly all actives have a fitted effect of over 60% in size
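Quantitative HTS in A549 cells stably bearing an antioxidant response element-firefly luciferase construct. Inhibition of Nrf2-driven transcription was scored by luminescence after 18-24 h of compound exposure at 37 °C.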
Nrf2 ARE act = qHTS of Nrf2 Activators | AREc32 ARE-luciferase reporter (MCF7-derived line), luminescence, 24 h | Potency, µM (titrated, usually from 46.1 µM), for the others: at the highest dose activation, actives largely listed as activators | actives 0.31% (n = 410,000) | AID 624171, 2012; further: potency means the concentration at half of the fitted maximal effect; % of control where 0% means no effect; nearly all actives have a fitted effect of over 65% in size
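AREc32_Fluc, 1000 cells/well, OPTI-MEM + 5% FBS, o/n 37 deg C 5% CO2; 23 nL cpd by pin tool, 24 hr; Steady-Glo 30 min RT, luminescence.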
IL-2 act = qHTS of IL-2 Activators. IL-2 activation reporter assay, cell-based qHTS; stimulated with anti-CD3/CD4/CD28 beads; in transgenic mouse T cells. activation, % (series mostly up to about 46 µM). actives 0.065% (n = 360,000); in the data active means activation above about 50%; inconclusive means mostly about 30% to 49%; further: 0% is about no effect
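Readout is EGFP and DsRed signal by fluorescent plate cytometry after 18 h at 37 degrees C. Transgenic mouse T cells (750/well) received compound for 60 min before bead stimulation (anti-CD3, anti-CD4, anti-CD28); memory T cells served as non-tolerant control.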
miR-21 act = qHTS Assay for Modulators of miRNAs and/orActivators of miR-21; HeLa miR-21 FLuc reporter, luciferase, 48 h; Potency, µM (highest dose often 38.3 µM), for inactives: at the top dose activity change, positive = activation, most hits filed as activators; 340,000 tested, under 10 active; AID 2288, 2010;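 further: % of control where 0% means no effect; miR-21 action dims this reporter so a rising signal means less miR-21 action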
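HeLa cells endogenously expressing miR-21, stably carrying CMV-driven firefly luciferase with a downstream miR-21 binding site, 2000 cells/well. Titrations up to approximately 40 uM, 48 hours; luciferase luminescence read.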
* = called active by the depositor; ? = inconclusive; · = not tested or not shown. Unless noted, the call rests on the fitted dose curve; in most records, active means well fitted curve in the direction sought with a large enough effect; inconclusive means small, poorly fitted or top-dose-only effect, or another doubt; inactive means no such curve, though single readings can be large; an effect the other way counts as inactive or inconclusive.

SMILES	A549 tox	ClpP mod	Nrf2 inh	Nrf2 ARE act	IL-2 act	miR-21 act
CC(=O)Nc1ccc(S(=O)(=O)NCCC(=O)N2CCC(Cc3ccccc3)CC2)cc1	-2.7%	11.2µM*	?	3.1%	-0.1	·
CCOc1ccc(NC(=O)Cn2c(=O)oc3cc(S(=O)(=O)N4CCC(C)CC4)ccc32)cc1	10.2%	-1.4%	-6.9%	2.3%	·	4.2%
CN(C)c1ccc(/C=C(/C#N)C(=O)NCc2ccccc2)o1	-11.5%	0.8%	?	0.7%	82.8*	-77.9%
CCOC(=O)c1c(-c2ccc(C)o2)csc1NC(=O)CSc1nnc(C)s1	-18.8%	-1.4%	?	3.3%	-1.6	-0.8%
O=C(Nc1ccc(C(=O)OCc2cc(=O)n3c4c(sc3n2)CCCC4)cc1)c1ccc(Cl)cc1	0.0%	2.9%	·	0.9%	·	0.1%
Cc1ccccc1CNC(=O)c1ccc2nc(C(C)C)oc2c1	-7.1%	-3.6%	·	1.1%	·	-14.7%
CCOc1ccc(Br)cc1CNCCSc1nnnn1-c1ccccc1	12.5%	-0.4%	10.2%	-0.5%	·	-1.3%
CCOc1ccc2[nH]c(C)c(CN3CCCCC3)c(=O)c2c1	14.3%	293.8%	8.3%	1.5%	-0.9	-1.4%
CC(C)c1nc(N2CCOCC2)c(C#N)c2c1CCC2	-11.0%	25.1µM*	?	-0.8%	-1.1	-9.4%
CCOc1cc2c(C#N)c(N(CC)CC)nc(N)c2c(N)n1	-5.7%	4.8%	4.1%	-0.4%	0.4	·
CC(=O)N1c2ccc(S(=O)(=O)NCC3CCC(C(=O)Nc4cc(C)ccn4)CC3)cc2CC1C (stereo not drawn)	?	-0.1%	23.1µM*	-2.3%	-4.0	20.8%
COc1ccccc1C(=O)N/N=C(\C)c1ccc(NC(=O)C2CC2)cc1	-3.1%	28.2µM*	-17.9%	3.8%	0.3	-7.0%
Nc1c(C(=O)Nc2ccc(F)c(F)c2)sc2nc(-c3ccncc3)ccc12	-2.7%	1.1%	-14.3%	-0.6%	·	-14.5%
CCOc1ccccc1NC(=O)CSC1=Nc2ccccc2C2=NC(CC(=O)NC3CCCCC3)C(=O)N12 (stereo not drawn)	?	-2.0%	-21.5%	10.4%	·	18.5%
C/C(=N\NC(=O)COc1ccccc1)c1cccs1	9.1%	25.1µM*	26.8%	7.2%	-0.6	-77.6%
Cc1ccc(S(=O)(=O)N2CCC(C(=O)OCC(=O)N3CC(C)CC(C)C3)CC2)cc1C (stereo not drawn)	-3.9%	·	2.1%	-0.4%	-6.1	·
CCOc1ccccc1NC(=O)CCC(=O)Nc1ccc2nc(N3CCN(C)CC3)cc(C)c2c1	-0.1%	25.1µM*	-2.0%	5.5%	-0.9	-9.1%
CCCCN(C)C(=O)CCC(=O)Nc1ccc2nc(N3CCOCC3)cc(C)c2c1	?	7.94µM*	?	2.8%	1.5	-22.5%
Cc1ccc(OCC(=O)Nc2ccc(-c3nc4ncccc4o3)cc2)c(C)c1	?	25.1µM*	?	1.5%	-1.3	-19.7%
CCCc1cc(=O)oc2cc(C)c3c(-c4ccccc4)coc3c12	?	20µM*	-5.2%	-0.8%	·	-15.4%
Cc1ccccc1Cc1c(C)nc2c(-c3ccccc3)c(C)[nH]n2c1=O	?	4.3%	18.4µM*	-0.7%	·	?
COc1ccc(-c2nc(NC(=O)Cn3ccc(C(F)(F)F)n3)sc2C)cc1	?	-0.6%	20.6µM*	2.5%	-0.3	21.1%
Cc1cc(C)cc(NC(=O)c2oc3ccccc3c2COc2ccccc2)c1	8.1%	25.1µM*	8.8%	0.2%	-2.6	-0.3%
CCc1ccccc1NC(=O)c1ccc(=O)n(Cc2ccc(F)cc2)c1	1.8%	-1.6%	·	0.8%	·	-3.7%
Cc1cccc(C)c1NC(=O)c1nc(S(=O)(=O)Cc2ccccc2)ncc1Cl	0.1%	·	?	?	-2.2	?
SMILES	A549 tox	ClpP mod	Nrf2 inh	Nrf2 ARE act	IL-2 act	miR-21 act
CCn1c(=O)c(C(=O)CN2CCCc3ccccc32)c(N)n(Cc2ccccc2)c1=O	-3.4%	-8.2%	16.4µM*	2.0%	2.5	-3.4%
CCCCNC(=O)OCC(CC)NC(=O)OC(C)C (stereo not drawn)	-2.9%	28.2µM*	·	-0.2%	0.8	-1.5%
CN(CC(=O)Nc1cc(S(=O)(=O)N2CCCC2)ccc1Cl)Cc1cccs1	-8.3%	-4.9%	25.9µM*	1.5%	-0.4	14.2%
COc1ccc(CCNC(=O)CCCn2c(=O)c3ccccc3n(Cc3c(C)cc(C)cc3C)c2=O)cc1OC	-0.9%	-3.0%	3.9%	-0.1%	·	-2.3%
C=C1C=C(C(F)F)n2ncc(C(=O)NCc3ccc(F)cc3)c2N1	·	-3.3%	·	·	·	·
Cc1ccc2c(c1)[C@H]1[C@H](CO2)[C@H](c2ccccc2)[C@]2(C)C(=O)N(C)CC(=O)N12	-6.8%	-8.7%	20.6µM*	1.7%	-0.2	·
Cc1ccc(Cl)cc1N1CCN(C(=O)CSc2ccsc2[N+](=O)[O-])CC1	-7.1%	28.2µM*	?	0.3%	-4.4	-10.6%
COC(=O)Nc1ccc(S(=O)(=O)N2CCCC(C(=O)N3CCCCC3)C2)cc1 (stereo not drawn)	-11.4%	·	16.4µM*	1.9%	1.4	3.2%
CCc1ccc(OCc2nc(-c3ccc(-n4cccc4)cc3)no2)cc1	-2.9%	-4.9%	?	-0.3%	·	-6.0%
O=C(CSc1nc2[nH]c(=O)cc(O)c2s1)Nc1nccs1	-1.0%	31.6µM*	0.6%	0.1%	2.7	·
COc1ccc(CNc2ncnc3sccc23)cc1OC	1.0%	·	10.3µM*	3.7%	-0.1	13.1%
Cc1cccn2c(=O)c3cc(C#N)c(=O)n(Cc4cccnc4)c3nc12	·	2.82µM*	?	0.2%	0.0	-0.1%
Nc1nc(Cl)cc(N2CCC(c3cc(-c4ccc(Cl)cc4Cl)n[nH]3)CC2)n1	?	-1.2%	10.3µM*	4.0%	2.0	23.2%
Cc1cc(=O)n2nc(N3CCC(C(=O)NCCCOC(C)C)CC3)sc2n1	0.9%	-1.4%	9.4%	-0.9%	·	-5.6%
O=C(/C=C/c1cccc(O)c1)c1ccc(N2CCOCC2)cc1	8.7%	-0.9%	-1.6%	14.1µM*	-0.6	-2.1%
O=C(Nc1nnc(-c2ccccc2Cl)o1)c1ccco1	1.7%	-0.6%	·	12.6µM*	4.8	-7.0%
COC(=O)c1ccc(-c2sc3nc(N4CCOCC4)c4c(c3c2N)CCCC4)o1	?	-18.3%	?	0.2%	-0.1	-10.8%

Screens: PubChem, National Center for Advancing Translational Sciences (NCATS)
